Reference: the supplement of paper PMC10849652
The full data set covers some 7,900 targets. This sample favours those with a hit. About 0.6% of all pairs of compound and target were hits. Values without a mark were called inactive.

Tests used:
Test in all cases: log2 fold change, soluble protein after heating vs DMSO (PISA); higher = thermal stabilisation; K562 cells, 10 uM, 30 min; active = over 0.2 and 3.5 SD of the protein, either way, in both replicates (recomputed)
[1] = compound: CC1=C(C=C(C=C1)NC(=O)C2=CC(=CC=C2)C(C)(C)C#N)NC3=CC4=C(C=C3)N=CN(C4=O)C
Method in brief: (§1)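 For each measurement, 10 μM compound was applied for 30 min to K562 cells at 2×10^6 cells/mL. Aliquots were heated for 3 min across 48°C-58°C, pooled, and extracted in PBS with 0.5% NP-40 at 4°C; the supernatant after 21,000xg for 90 min was soluble protein. This was quantified by TMTpro 16plex LC-MS/MS with channel sums equalised, and thermal stability was reported relative to control samples from duplicates, on a log2 fold-change scale.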

[2] = compound: CC1=C(C=C(C=C1)NC(=O)C2=CC(=CC=C2)N(C)C)NC(=O)C3=CC=C(C=C3)O
Method in brief: as §1

[3] = compound: CC1=CC=C(C=C1)SC2=C3C=C(SC3=CN=C2)C(=O)N
Method in brief: as §1

[4] = compound: CC1=NC(=CC=C1)C2=C(N=C(N2)C(C)(C)C)C3=CC4=NC=CN=C4C=C3
Method in brief: as §1

[5] = compound: CCCCN(Cc1ccc(C(=O)NO)cc1)C(=O)Nc1ccccc1 [Nexturastat A]
Method in brief: as §1

[6] = compound: CCCS(=O)(=O)Nc1ccc(F)c(C(=O)c2c[nH]c3ncc(-c4ccc(Cl)cc4)cc23)c1F [vemurafenib]
Method in brief: as §1

[7] = compound: CCCS(=O)(=O)Nc1ccc(F)c(C(=O)c2c[nH]c3ncc(Cl)cc23)c1F
Method in brief: as §1

[8] = compound: CCCc1cc(C)[nH]c(=O)c1CNC(=O)c1cc(-c2ccnc(N3CCN(C)CC3)c2)cc2c1cnn2C(C)C
Method in brief: as §1

[9] = compound: CCN(CC)Cc1ccc2cc(COC(=O)Nc3ccc(C(=O)NO)cc3)ccc2c1 [givinostat]
Method in brief: as §1

[10] = compound: CCN(CCCOc1ccc2c(Nc3cc(CC(=O)Nc4cccc(F)c4)[nH]n3)ncnc2c1)CCOP(=O)(O)O [barasertib]
Method in brief: as §1

UniProt Q96I24, sequence (Q96I24 whole entry, looked up): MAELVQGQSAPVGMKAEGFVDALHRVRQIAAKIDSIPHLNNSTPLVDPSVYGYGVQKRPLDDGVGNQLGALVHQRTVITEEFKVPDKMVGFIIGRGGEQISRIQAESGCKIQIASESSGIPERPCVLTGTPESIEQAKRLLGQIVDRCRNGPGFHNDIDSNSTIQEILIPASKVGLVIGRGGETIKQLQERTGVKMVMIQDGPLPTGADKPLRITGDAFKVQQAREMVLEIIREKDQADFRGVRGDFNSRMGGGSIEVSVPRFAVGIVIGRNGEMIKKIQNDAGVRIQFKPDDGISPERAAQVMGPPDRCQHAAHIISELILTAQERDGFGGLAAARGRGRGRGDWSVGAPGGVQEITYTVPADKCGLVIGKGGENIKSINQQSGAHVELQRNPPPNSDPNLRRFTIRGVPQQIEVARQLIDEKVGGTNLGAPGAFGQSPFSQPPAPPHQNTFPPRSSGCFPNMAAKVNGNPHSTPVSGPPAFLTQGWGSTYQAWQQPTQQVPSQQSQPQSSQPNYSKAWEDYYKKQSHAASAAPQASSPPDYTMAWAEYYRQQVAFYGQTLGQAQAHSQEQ
UniProt O15228, sequence (O15228 whole entry, looked up): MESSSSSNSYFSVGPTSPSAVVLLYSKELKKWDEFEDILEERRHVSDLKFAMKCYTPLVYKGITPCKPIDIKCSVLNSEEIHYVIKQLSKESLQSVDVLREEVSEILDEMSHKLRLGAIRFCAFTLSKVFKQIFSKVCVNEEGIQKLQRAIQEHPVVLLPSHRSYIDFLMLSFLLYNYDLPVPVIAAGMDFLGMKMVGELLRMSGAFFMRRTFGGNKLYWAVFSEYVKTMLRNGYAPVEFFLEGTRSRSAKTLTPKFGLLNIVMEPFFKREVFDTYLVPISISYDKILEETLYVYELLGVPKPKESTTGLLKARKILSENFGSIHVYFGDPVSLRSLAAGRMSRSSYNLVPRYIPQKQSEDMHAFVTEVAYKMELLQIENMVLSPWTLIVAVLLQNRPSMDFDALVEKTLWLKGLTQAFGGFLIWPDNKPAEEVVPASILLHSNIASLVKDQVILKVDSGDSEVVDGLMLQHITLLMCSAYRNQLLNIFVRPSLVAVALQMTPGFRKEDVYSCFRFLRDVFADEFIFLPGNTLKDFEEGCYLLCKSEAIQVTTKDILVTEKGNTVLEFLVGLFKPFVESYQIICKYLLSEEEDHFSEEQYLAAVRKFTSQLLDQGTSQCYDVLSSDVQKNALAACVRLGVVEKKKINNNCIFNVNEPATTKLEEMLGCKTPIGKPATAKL
UniProt P31150, sequence (P31150 whole entry, looked up): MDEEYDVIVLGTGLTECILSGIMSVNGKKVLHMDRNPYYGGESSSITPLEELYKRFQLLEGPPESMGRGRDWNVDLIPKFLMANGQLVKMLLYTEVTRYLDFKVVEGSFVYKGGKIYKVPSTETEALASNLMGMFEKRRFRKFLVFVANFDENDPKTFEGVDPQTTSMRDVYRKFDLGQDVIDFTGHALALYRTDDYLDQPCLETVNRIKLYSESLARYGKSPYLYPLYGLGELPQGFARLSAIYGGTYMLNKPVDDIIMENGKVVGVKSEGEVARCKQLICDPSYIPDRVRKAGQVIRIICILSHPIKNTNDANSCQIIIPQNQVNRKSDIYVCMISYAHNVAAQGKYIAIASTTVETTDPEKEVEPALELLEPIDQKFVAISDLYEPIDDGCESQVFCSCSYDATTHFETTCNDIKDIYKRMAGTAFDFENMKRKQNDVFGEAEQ
UniProt P11142, sequence (P11142 whole entry, looked up): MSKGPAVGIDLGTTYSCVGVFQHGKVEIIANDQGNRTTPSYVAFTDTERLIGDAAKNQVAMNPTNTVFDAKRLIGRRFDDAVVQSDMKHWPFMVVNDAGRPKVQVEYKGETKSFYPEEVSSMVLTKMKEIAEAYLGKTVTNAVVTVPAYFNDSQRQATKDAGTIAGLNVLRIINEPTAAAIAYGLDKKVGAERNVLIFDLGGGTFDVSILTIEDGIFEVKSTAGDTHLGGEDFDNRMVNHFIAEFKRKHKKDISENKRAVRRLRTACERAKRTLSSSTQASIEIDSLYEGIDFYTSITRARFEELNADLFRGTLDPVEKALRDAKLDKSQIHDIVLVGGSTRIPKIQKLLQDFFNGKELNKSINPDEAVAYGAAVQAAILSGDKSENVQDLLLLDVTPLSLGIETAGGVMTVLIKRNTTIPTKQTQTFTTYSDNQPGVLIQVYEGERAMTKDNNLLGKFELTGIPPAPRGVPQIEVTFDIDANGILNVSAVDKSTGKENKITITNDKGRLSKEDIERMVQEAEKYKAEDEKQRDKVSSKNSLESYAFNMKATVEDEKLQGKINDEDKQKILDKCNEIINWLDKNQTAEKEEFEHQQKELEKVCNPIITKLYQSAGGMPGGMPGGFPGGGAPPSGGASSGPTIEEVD
UniProt Q9BUJ2, sequence (Q9BUJ2 whole entry, looked up): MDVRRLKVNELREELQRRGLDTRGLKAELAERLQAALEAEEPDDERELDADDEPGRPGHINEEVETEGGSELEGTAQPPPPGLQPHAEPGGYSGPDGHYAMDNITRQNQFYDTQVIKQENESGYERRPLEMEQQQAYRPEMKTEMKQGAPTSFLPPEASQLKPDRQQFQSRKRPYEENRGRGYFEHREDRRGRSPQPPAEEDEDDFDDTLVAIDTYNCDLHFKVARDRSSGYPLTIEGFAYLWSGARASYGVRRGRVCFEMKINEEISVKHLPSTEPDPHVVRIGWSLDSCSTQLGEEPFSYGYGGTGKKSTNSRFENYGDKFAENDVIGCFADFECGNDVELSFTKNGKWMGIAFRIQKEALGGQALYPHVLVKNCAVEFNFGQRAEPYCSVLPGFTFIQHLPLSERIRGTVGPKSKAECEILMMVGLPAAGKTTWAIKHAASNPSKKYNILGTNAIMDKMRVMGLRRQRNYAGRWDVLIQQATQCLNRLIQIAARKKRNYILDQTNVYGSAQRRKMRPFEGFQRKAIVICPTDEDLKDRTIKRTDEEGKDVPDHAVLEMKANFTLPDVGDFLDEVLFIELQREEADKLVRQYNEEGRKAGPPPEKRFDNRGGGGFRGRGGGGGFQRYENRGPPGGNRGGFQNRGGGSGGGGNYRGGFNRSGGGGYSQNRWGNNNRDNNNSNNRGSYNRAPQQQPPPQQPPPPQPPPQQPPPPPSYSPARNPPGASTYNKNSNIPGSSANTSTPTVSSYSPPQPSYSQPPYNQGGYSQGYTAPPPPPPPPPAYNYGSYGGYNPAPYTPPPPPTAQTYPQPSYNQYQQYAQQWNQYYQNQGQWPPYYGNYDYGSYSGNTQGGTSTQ
UniProt Q53GQ0, sequence (Q53GQ0 whole entry, looked up): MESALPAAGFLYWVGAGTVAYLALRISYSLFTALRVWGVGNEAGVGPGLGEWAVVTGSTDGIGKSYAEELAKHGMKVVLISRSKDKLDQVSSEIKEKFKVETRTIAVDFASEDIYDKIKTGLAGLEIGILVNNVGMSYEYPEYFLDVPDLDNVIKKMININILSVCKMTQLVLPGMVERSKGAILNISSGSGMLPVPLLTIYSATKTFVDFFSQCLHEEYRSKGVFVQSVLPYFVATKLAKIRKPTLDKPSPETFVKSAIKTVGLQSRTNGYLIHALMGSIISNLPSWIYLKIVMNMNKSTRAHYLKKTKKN
UniProt P07686, sequence (P07686 whole entry, looked up): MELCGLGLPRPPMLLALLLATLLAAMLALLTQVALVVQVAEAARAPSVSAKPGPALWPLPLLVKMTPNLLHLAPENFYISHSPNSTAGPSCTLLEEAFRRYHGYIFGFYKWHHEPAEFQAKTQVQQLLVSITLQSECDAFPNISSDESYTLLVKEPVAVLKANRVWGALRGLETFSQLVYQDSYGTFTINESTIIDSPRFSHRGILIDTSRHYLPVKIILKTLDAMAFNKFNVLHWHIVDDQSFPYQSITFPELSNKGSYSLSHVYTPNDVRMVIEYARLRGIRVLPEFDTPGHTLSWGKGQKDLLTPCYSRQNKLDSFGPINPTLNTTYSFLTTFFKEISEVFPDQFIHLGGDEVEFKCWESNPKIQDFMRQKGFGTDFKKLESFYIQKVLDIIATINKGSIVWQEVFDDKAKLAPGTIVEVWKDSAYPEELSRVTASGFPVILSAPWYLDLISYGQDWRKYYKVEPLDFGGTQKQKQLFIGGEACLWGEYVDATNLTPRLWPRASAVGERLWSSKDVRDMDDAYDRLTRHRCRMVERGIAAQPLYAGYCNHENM
UniProt Q13889, sequence (Q13889 whole entry, looked up): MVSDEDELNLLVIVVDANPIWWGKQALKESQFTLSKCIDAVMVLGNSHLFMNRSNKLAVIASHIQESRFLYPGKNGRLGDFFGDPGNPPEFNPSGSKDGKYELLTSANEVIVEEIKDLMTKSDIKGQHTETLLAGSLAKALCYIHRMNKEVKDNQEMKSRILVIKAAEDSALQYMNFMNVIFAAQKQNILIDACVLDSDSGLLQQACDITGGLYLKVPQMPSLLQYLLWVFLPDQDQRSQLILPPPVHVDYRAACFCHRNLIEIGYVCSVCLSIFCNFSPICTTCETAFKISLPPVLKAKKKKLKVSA
UniProt Q9UJY4, sequence (Q9UJY4 whole entry, looked up): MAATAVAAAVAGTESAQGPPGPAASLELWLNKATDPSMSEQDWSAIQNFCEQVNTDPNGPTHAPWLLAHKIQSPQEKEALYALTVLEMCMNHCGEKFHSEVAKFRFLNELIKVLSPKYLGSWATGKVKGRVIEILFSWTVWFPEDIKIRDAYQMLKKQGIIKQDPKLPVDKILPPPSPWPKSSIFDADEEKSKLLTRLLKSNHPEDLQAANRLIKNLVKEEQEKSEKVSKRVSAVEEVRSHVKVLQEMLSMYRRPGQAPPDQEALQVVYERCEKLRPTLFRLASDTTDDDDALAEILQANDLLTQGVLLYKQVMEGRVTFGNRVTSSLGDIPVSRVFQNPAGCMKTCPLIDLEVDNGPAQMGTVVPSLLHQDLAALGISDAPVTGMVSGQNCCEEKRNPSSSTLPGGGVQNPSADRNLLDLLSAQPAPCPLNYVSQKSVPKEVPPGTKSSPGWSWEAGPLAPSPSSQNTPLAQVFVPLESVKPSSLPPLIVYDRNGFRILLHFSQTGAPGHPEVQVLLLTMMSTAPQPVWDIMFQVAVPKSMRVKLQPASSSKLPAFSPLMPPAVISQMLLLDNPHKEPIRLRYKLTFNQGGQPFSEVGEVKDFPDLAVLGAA

Target | log2 fold change [1] | log2 fold change [2] | log2 fold change [3] | log2 fold change [4] | log2 fold change [5] | log2 fold change [6] | log2 fold change [7] | log2 fold change [8] | log2 fold change [9] | log2 fold change [10]
GYG1 (UniProt P46976) | 0.209 | 0.035 | -0.041 | -0.029 | 0.146 | 0.014 | 0.046 | 0.101 | 0.027 | -0.037
H2AFX (UniProt P16104) | -0.088 | -0.006 | -0.231 | -0.073 | 0.754 | -0.232 | 0.329 | 0.1 | 0.328 | -0.11
HMGCR isoform 3 (UniProt P04035) | 0.131 | -0.046 | 0.061 | -0.115 | 0.074 | -0.002 | -0.04 | -0.043 | 0.034 | 0.027
GLRX3 (UniProt O76003) | 0.007 | -0.033 | 0.02 | 0.028 | -0.049 | 0.024 | 0.139 | 0.014 | 0.01 | 0.054
GNPAT (UniProt O15228) | -0.03 | -0.046 | 0.007 | 0 | -0.039 | 0.023 | 0.045 | 0.03 | 0.022 | 0.044
GSTM4 (UniProt Q03013) | 0.106 | 0.128 | -0.041 | 0.015 | -0.117 | 0.126 | -0.058 | -0.105 | 0.001 | -0.164
GLCCI1 (UniProt Q86VQ1) | 0.037 | 0.104 | -0.029 | 0.028 | 0 | -0.007 | -0.035 | 0.033 | 0.045 | -0.075
GSTP1 (UniProt P09211) | 0.006 | -0.003 | 0.008 | 0.008 | -0.108 | 0.022 | -0.006 | -0.1 | -0.019 | 0.023
GLS isoform 3 (UniProt O94925) | 0.004 | -0.119 | -0.01 | 0.167 | 0.087 | 0.155 | 0.236 | 0.061 | 0.031 | 0.061
FMC1 (UniProt Q96HJ9) | -0.036 | -0.029 | 0.027 | 0.004 | -0.038 | -0.065 | 0.014 | -0.074 | -0.051 | 0.022
GTF2H3 (UniProt Q13889) | -0.094 | -0.008 | -0.024 | 0 | 0.016 | -0.081 | -0.021 | -0.112 | 0.068 | -0.042
HEXB (UniProt P07686) | 0 | 0.029 | 0.028 | 0.022 | -0.078 | -0.003 | -0.001 | -0.019 | -0.016 | -0.015
FBXO6 (UniProt Q9NRD1) | 0.006 | 0.006 | 0.048 | 0.026 | -0.04 | 0.044 | 0.014 | -0.01 | -0.093 | -0.008
HSPA8 (UniProt P11142) | 0.021 | 0.005 | -0.025 | 0.011 | -0.011 | -0.008 | -0.02 | 0.04 | -0.02 | -0.005
GGA2 (UniProt Q9UJY4) | -0.015 | 0.033 | -0.047 | 0.06 | 0.582 (active) | 0.053 | 0.017 | -0.059 | -0.03 | 0.051
GPS2 (UniProt Q13227) | -0.13 | -0.04 | -0.17 | -0.013 | -0.316 (active) | 0.019 | -0.01 | 0.026 | -0.145 | -0.008
GDI1 (UniProt P31150) | 0.007 | 0.012 | -0.003 | 0.009 | -0.051 | 0.015 | -0.008 | -0.027 | -0.032 | 0.012
HSD17B12 (UniProt Q53GQ0) | 0.094 | 0.032 | 0 | 0.022 | -0.111 | -0.006 | -0.01 | -0.141 | -0.018 | -0.04
GABPA (UniProt Q06546) | -0.007 | -0.011 | 0.064 | 0.039 | 0.008 | 0.062 | 0.09 | -0.004 | 0.17 | 0.022
GLUL (UniProt P15104) | -0.008 | -0.003 | 0.055 | -0.013 | -0.02 | -0.04 | -0.084 | -0.016 | -0.082 | 0.004
HIP1 (UniProt O00291) | -0.086 | -0.004 | -0.028 | 0.002 | 0.286 (active) | -0.003 | 0.056 | 0.233 | 0.043 | 0.01
IFRD1 (UniProt O00458) | 0.123 | 0.033 | 0.098 | -0.04 | -0.103 | 0.001 | 0.058 | -0.111 | -0.154 | -0.079
GLUD2 (UniProt P49448) | 0.104 | 0.006 | -0.062 | -0.015 | -0.045 | 0.017 | 0.006 | 0.238 | -0.107 | 0.015
HNRNPUL1 (UniProt Q9BUJ2) | -0.063 | -0.058 | -0.013 | 0.03 | 0.024 | 0.032 | -0.033 | 0.024 | 0.046 | 0.04
GCLM (UniProt P48507) | 0.044 | -0.04 | 0.019 | 0.057 | -0.006 | 0.1 | 0.099 | 0.002 | 0.074 | 0.066
FLNA (UniProt P21333) | -0.03 | -0.049 | 0.015 | 0.006 | 0.092 | 0.021 | 0.075 | 0.044 | 0.092 | 0.019
FUBP3 (UniProt Q96I24) | 0.021 | -0.018 | 0.01 | 0.122 | -0.114 | 0.035 | 0.018 | -0.059 | -0.023 | -0.012
GALNT2 (UniProt Q10471) | -0.003 | -0.035 | 0.016 | 0.038 | -0.032 | 0 | 0.04 | 0.03 | -0.005 | 0.011
FBXO42 (UniProt Q6P3S6) | -0.033 | 0.164 | -0.038 | 0.04 | -0.072 | -0.086 | 0.083 | -0.025 | 0.09 | 0.015
GOLGB1 isoform 2 (UniProt Q14789) | 0.033 | -0.057 | -0.09 | -0.033 | 0.177 | -0.085 | -0.07 | -0.047 | 0 | -0.07
